Source: PubChem BioAssay (EPA / NIEHS)
Calls of active or inactive are those of the source. Rule for the calls: active = hit-call score of the fitted dose curve at least 0.9, where 1 is the maximum; inactive = score below 0.9.

read-out: Epidermal growth factor receptor (EGFR), EGFR (gene 1956); assay: BSK_hDFCGF_EGFR: BioMAP Diversity Plus: hDFCGF Assay for Epidermal growth factor receptor (EGFR) Biomarker Activity (AID 2283057); details: primary human foreskin fibroblasts; actives raise or lower the signal
Description: BSK_hDFCGF is a cell-based, multiplexed-readout assay that uses foreskin fibroblast, a human skin primary cell, with measurements taken at 24 hours after chemical dosing in a 96-well plate.BSK_hDFCGF_EGFR is an assay component measured in the BSK_hDFCGF assay. It measures EGFR antibody related to regulation of gene expression using ELISA technology.Data from the assay component BSK_hDFCGF_EGFR was analyzed into 1 assay endpoint. This assay endpoint, BSK_hDFCGF_EGFR, was analyzed with bidirectional fitting relative to DMSO as the negative control and baseline of activity. Using a type of binding reporter, gain or loss-of-signal activity can be used to understand changes in the signaling as they relate to the gene EGFR. Furthermore, this assay endpoint can be referred to as a primary readout, because this assay has produced multiple assay endpoints where this one serves a signaling function. To generalize the intended target to other relatable targets, this assay endpoint is annotated to the kinase intended target family, where the subfamily is receptor tyrosine kinase.
The levels of cell surface (or secreted, indicated by the prefix "s") biomarker endpoints were measured by ELISA. Overt cytotoxicity to cells in confluent adherent cultures (all systems other than the BT system) was assessed by measuring total protein levels using sulforhodamine B (SRB) staining in parallel cultures at the time of biomarker measurements, indicated as SRB endpoints. For proliferation assays for adherent cell types, individual cell types are cultured at sub-confluence and relative cell numbers quantified by SRB staining at time points optimized for each system (48 h: 3C and CASM3C systems; 72 h: BT and HDF3CGF systems; 96 h: SAg system). SRB was performed by staining cells with 0.1% SRB after fixation with 10% TCA and reading wells at 560 nm.Viability and proliferation of PBMC (T cells) was quantified by Alamar Blue reduction for the SAg and BT systems. For PBMC viability (referred to as PBMC Cytotoxicity within the assay endpoint names), cells were plated (75,000/well in a 96-well plate) and then chemical samples added for 1 h before addition of activators, SEB and TSST-1 (20 ng/mL final concentration each). Cells were incubated for 90 h. Then, Alamar Blue (20 uL/well) (Invitrogen, Cat DAL1100) was added for 6 h, and the plates were read with a fluorescence microplate reader at 546/580 nm (excitation/emission). For PBMC proliferation, cells were plated and activated as above but incubated for only 16 h prior to addition of Alamar Blue. Plates were read after 6 h.

SMILES	outcome	AC50
CCC(C)(C)C(=O)O[C@H]1C[C@@H](C)C=C2C=C[C@H](C)[C@H](CC[C@@H]3C[C@@H](O)CC(=O)O3)[C@H]21	inactive	–
COc1cccc(-c2ccc(/C=C\CN3CCCCCC3)cc2Cl)c1	–	32.2 µM (active)
CN(C)c1ccc(N=NS(=O)(=O)O)cc1	inactive	–
CC(C)CCCCCCCOC(=O)CCCCC(=O)OCCCCCCCC(C)C	inactive	–
COCCOc1cc2cc(C(=O)NC3CCN(C(C)C)CC3)n(CC(=O)Nc3ccc(Cl)cn3)c2cn1	inactive	–
CCn1nc(Cc2ccccc2)cc1C1CCN(C[C@H]2C[C@H](N(C)[C@@H](C(=O)O)C(C)C)C[C@@H]2c2cccc(F)c2)CC1	inactive	–
CC[C@H]1OC(=O)[C@H](C)[C@@H](O[C@H]2C[C@@](C)(OC)[C@@H](O)[C@H](C)O2)[C@H](C)[C@@H](O[C@@H]2O[C@H](C)C[C@H](N(C)C)[C@H]2O)[C@](C)(O)C[C@@H](C)C(=O)[C@H](C)[C@@H](O)[C@]1(C)O	inactive	–
CC(C)(O)c1coc(S(=O)(=O)NC(=O)Nc2c3c(cc4c2CCC4)CCC3)c1	inactive	–
CCCCCCc1ccc(O)cc1O	–	20 µM (active)
CC(C)=CCCC(C)=CC=O	inactive	–
Cn1cnc([N+](=O)[O-])c1Sc1ncnc2nc[nH]c12	inactive	–
CCCCC(CC)COC(=O)c1ccc(C(=O)OCC(CC)CCCC)cc1 (stereo not given)	inactive	–
Nc1ccc(Nc2ccccc2)cc1	inactive	–
NC(=O)NO	inactive	–
CCCN(C1CCN(C(=O)C2CCNCC2)CC1)[C@@H]1CCc2ccc(OC)cc2C1	inactive	–
CCc1cc(SCc2sc(-c3ccc(C(F)(F)F)cc3)nc2CN2CCN(c3ccc(OC)cc3)CC2)ccc1OCC(=O)O	–	1.94 µM (active)
CCN(C(=O)c1cc(C)cc(OC[C@H](C)Nc2ccncc2)c1)C(C)C	inactive	–
O=C(O)CC(O)C(=O)O (stereo not given)	inactive	–
CNS(=O)(=O)c1cc(C(=O)N2CCC(CCN3C4CCC3CC(n3c(C)nc5ccccc53)C4)(c3cccc(F)c3)CC2)c(Cl)cc1F (stereo not given)	inactive	–
CC(=O)c1ccc2c(c1)[C@H](NC(=O)c1ccc(F)cc1)[C@@H](O)C(C)(C)O2	inactive	–

SMILES	outcome	AC50
C1=CCCC=CCCC=CCC1	inactive	–
CN(C)c1ccc(Cc2ccc(N(C)C)cc2)cc1	inactive	–
Cc1[nH]cnc1C[C@H]1CCc2c(C)c3ccccc3n2C1=O	inactive	–
CC(C)CC(C)(O)C#CC(C)(O)CC(C)C (stereo not given)	inactive	–
Cc1ccc(S(=O)(=O)O)cc1C	inactive	–
CC(C)c1cccc(C(C)C)c1N1C(=O)c2ccc(O)cc2C1=O	inactive	–
CC(O)CN(CCN(CC(C)O)CC(C)O)CC(C)O (stereo not given)	inactive	–
CC(C)CCO	inactive	–
O=C(O)c1cccc(Oc2ccccc2)c1	inactive	–
CC(C)CCCCCCOC(=O)c1ccc(C(=O)OCCCCCCC(C)C)c(C(=O)OCCCCCCC(C)C)c1	inactive	–
Clc1nc(Cl)c(Cl)c(Cl)c1Cl	inactive	–
O=c1[nH]c2ccc(S(=O)CCN3CCC(Cc4ccc(F)cc4)CC3)cc2o1 (stereo not given)	inactive	–
Cc1ccc(N)cc1O	inactive	–
CCOC(=O)c1ccc(C2CCC(NC[C@H](O)COc3ccc(O)c(NS(C)(=O)=O)c3)CC2)cc1 (stereo not given in full)	–	6.27 µM (active)
CCCCCCCCCCCCc1ccccc1	inactive	–
O=C1CCCCCN1	inactive	–
Cn1c(=O)cc(Oc2ccc(F)cc2F)c2cnc(NCC(C)(C)O)nc21	inactive	–
CCOC(=O)COc1ccc2c(c1)CC(NCC(O)c1cccc(Cl)c1)CC2 (stereo not given)	–	33.4 µM (active)
CC(=O)OCCC(C)C	inactive	–
CCCCCCCCO	inactive	–
